# Experimental data: publication PMC5540273 (PLoS ONE, 2017)
# System: T1, MRCKB
# T1 construct: gene CDC42BPB
# Details: concentration: 1 μM,replicates: in singlicate; n = 1
# 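Further: KINOMEscan kinase panel screen.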
row,Compound,%Inh [%]
1,O=C(Nc1cccc(Oc2ccc3nccn3n2)c1)Nc1cccc(C(F)(F)F)c1,0
2,CN(c1ccccc1CNc1nc(Nc2ccc3c(c2)CC(=O)N3)ncc1C(F)(F)F)S(C)(=O)=O,0
3,NC(=O)c1ccc(-c2cc3ncnc(SCC(=O)O)c3s2)cc1,0
4,Cn1ccc2ncnc(Oc3ccc(NC(=O)Nc4cc(C(C)(C)C)on4)c(Cl)c3)c21,0
5,COC(=O)Nc1nc2cc(Oc3ccc(NC(=O)Nc4cc(C(F)(F)F)ccc4Cl)cc3)ccc2[nH]1.Cl [GW697465],0
6,COc1cc2c(Nc3ccc(NC(=O)c4ccccc4)cc3)ncnc2cc1OCCCN1CCOCC1 [GSK301329],0
7,C[C@@H]1CNc2c(sc3ccc4nc(-c5ccc(O)cc5)ccc4c23)C(=O)N1,0
8,CN(c1cccc(CNc2nc(Nc3ccc4c(c3)CC(=O)N4)ncc2C(F)(F)F)c1)S(C)(=O)=O,0
9,O=C(Nc1ccc(Oc2ccc3nc(NC(=O)C4CC4)cn3n2)c(F)c1)c1cccn(-c2ccccc2)c1=O,0
10,Nc1nccc(-c2ccc3c(N)n[nH]c3c2)n1 [GSK1034945],5
11,CNC(=O)c1ccccc1Nc1nc(Nc2cccc(CS(C)(=O)=O)c2)ncc1C.O=CO [GSK1520489],4
12,C[C@@H](Oc1cc(-n2cnc3cc(-c4ccncc4)ccc32)sc1C(N)=O)c1ccccc1Cl [GSK479719],8
13,N#Cc1cccc(C(=O)NC2CCN(c3ccnc(Nc4ccc(F)cc4)n3)C2)c1 (centres unmarked) [GSK1379708],0
14,FC(F)(F)c1cc(Br)cc(Nc2nccc(-c3cnn4ncccc34)n2)c1 [GW810578],0
15,NC(=O)Nc1sc(-c2ccc(F)cc2)cc1C(N)=O [GW789449],0
16,CC(=O)Nc1ccc(-c2cc3ncnc(SCC(=O)O)c3s2)cc1,0
17,Cc1cccc2c(-c3ccncc3)c(-c3ccc(F)cc3)nn12.Cl [GW461487],4
18,O=C1NCCc2[nH]c(-c3ccncc3)cc21,0
19,CCn1c(-c2nonc2N)nc2cncc(CNC3CCNCC3)c21.Cl [SB-747651],4

row,Compound,%Inh [%]
1,O=c1[nH]cc(-c2ccc(O)cc2)c2sc(-c3ccncc3)cc12 [GSK1033723],14
2,CCNCC(Cc1ccccc1)NC(=O)c1cc(Br)c(-c2ccnc3[nH]ccc23)s1.Cl.Cl (centres unmarked) [GSK1383280],98.2
3,O=C(Nc1ccccc1)c1cccc(Oc2ccc3nccn3n2)c1,0
4,Cl.c1ccc(Oc2ccc(Nc3ccnc4cc(-c5ccc(CN6CCNCC6)o5)ccc34)cc2)nc1 [GW567142],0
5,Cl.Nc1n[nH]c2cc(-c3ccccn3)ccc12 [GSK2189892],0
6,COc1ccc(Nc2nccc(N3CCC(NC(=O)c4cccc(C#N)c4)C3)n2)cc1 (centres unmarked) [GSK1379730],0
7,CC(C(=O)NC1CCN(c2ccnc(Nc3ccc(F)cc3)n2)C1)c1ccc(Cl)cc1 (centres unmarked) [GSK1379713],0
8,c1ccc(Oc2ccc(Nc3ccnc4ccc(-c5ccccn5)cc34)cc2)cc1 [GW407034],9
9,CS(=O)(=O)c1cccc(CNc2nc(Nc3ccc4c(c3)[C@@H]3C[C@@H]4CNC3=O)ncc2C(F)(F)F)c1,0
10,COc1cccc(OC)c1C(=O)Nc1cccc(-c2nn3ccccc3c2-c2ccnc(Nc3cccc(F)c3)n2)c1 [GSK361065],3
11,COC(=O)c1cccc(NC(=O)NC2CCN(c3ccnc(Nc4cc(OC)c(OC)c(OC)c4)n3)C2)c1 (centres unmarked) [GSK1379767],0
12,CC(C)c1nc(-c2cccc(NS(=O)(=O)c3ccccc3)c2)c(-c2ccnc(Nc3ccc4c(c3)CN(C)CC4)n2)s1 [GSK1649598],0
13,C[C@@H]1CCN(C(=O)N2CCCC2)C[C@@H]1N(C)c1ncnc2[nH]ccc12,0
14,CSc1nccc(-c2c(-c3ccc(F)cc3)ncn2CCCN2CCOCC2)n1.Cl [SB-217146],0
15,COc1cc2nccc(Nc3ccc(Oc4ccccc4)cc3)c2cc1OC.Cl [GI261656],0
16,Cc1ccc(Nc2ccnc(Nc3ccc4c(c3)CS(=O)(=O)C4)n2)cc1O.Cl [GW579362],0
17,Cc1nnc(-c2ccc3occ(-c4ccc(S(C)=O)cc4)c3n2)o1 (centres unmarked),43
18,O=C(NOCC1CC1)c1cc(Br)c(F)c(F)c1Nc1ccc(I)cc1Cl,0

# System: MST1R
# Details: concentration: 1 μM,replicates: in singlicate; n = 1
row,Compound,%Inh [%]
1,O=C(Nc1cccc(Oc2ccc3nccn3n2)c1)Nc1cccc(C(F)(F)F)c1,10
2,CN(c1ccccc1CNc1nc(Nc2ccc3c(c2)CC(=O)N3)ncc1C(F)(F)F)S(C)(=O)=O,65
3,NC(=O)c1ccc(-c2cc3ncnc(SCC(=O)O)c3s2)cc1,21
4,Cn1ccc2ncnc(Oc3ccc(NC(=O)Nc4cc(C(C)(C)C)on4)c(Cl)c3)c21,73
5,COC(=O)Nc1nc2cc(Oc3ccc(NC(=O)Nc4cc(C(F)(F)F)ccc4Cl)cc3)ccc2[nH]1.Cl [GW697465],41
6,COc1cc2c(Nc3ccc(NC(=O)c4ccccc4)cc3)ncnc2cc1OCCCN1CCOCC1 [GSK301329],43
7,C[C@@H]1CNc2c(sc3ccc4nc(-c5ccc(O)cc5)ccc4c23)C(=O)N1,23
8,CN(c1cccc(CNc2nc(Nc3ccc4c(c3)CC(=O)N4)ncc2C(F)(F)F)c1)S(C)(=O)=O,15
9,O=C(Nc1ccc(Oc2ccc3nc(NC(=O)C4CC4)cn3n2)c(F)c1)c1cccn(-c2ccccc2)c1=O,39
10,Nc1nccc(-c2ccc3c(N)n[nH]c3c2)n1 [GSK1034945],27
11,CNC(=O)c1ccccc1Nc1nc(Nc2cccc(CS(C)(=O)=O)c2)ncc1C.O=CO [GSK1520489],93.4
12,C[C@@H](Oc1cc(-n2cnc3cc(-c4ccncc4)ccc32)sc1C(N)=O)c1ccccc1Cl [GSK479719],21
13,N#Cc1cccc(C(=O)NC2CCN(c3ccnc(Nc4ccc(F)cc4)n3)C2)c1 (centres unmarked) [GSK1379708],39
14,FC(F)(F)c1cc(Br)cc(Nc2nccc(-c3cnn4ncccc34)n2)c1 [GW810578],0
15,NC(=O)Nc1sc(-c2ccc(F)cc2)cc1C(N)=O [GW789449],0
16,CC(=O)Nc1ccc(-c2cc3ncnc(SCC(=O)O)c3s2)cc1,25
17,Cc1cccc2c(-c3ccncc3)c(-c3ccc(F)cc3)nn12.Cl [GW461487],44
18,O=C1NCCc2[nH]c(-c3ccncc3)cc21,51
19,CCn1c(-c2nonc2N)nc2cncc(CNC3CCNCC3)c21.Cl [SB-747651],31

row,Compound,%Inh [%]
1,O=c1[nH]cc(-c2ccc(O)cc2)c2sc(-c3ccncc3)cc12 [GSK1033723],44
2,CCNCC(Cc1ccccc1)NC(=O)c1cc(Br)c(-c2ccnc3[nH]ccc23)s1.Cl.Cl (centres unmarked) [GSK1383280],30
3,O=C(Nc1ccccc1)c1cccc(Oc2ccc3nccn3n2)c1,7
4,Cl.c1ccc(Oc2ccc(Nc3ccnc4cc(-c5ccc(CN6CCNCC6)o5)ccc34)cc2)nc1 [GW567142],39
5,Cl.Nc1n[nH]c2cc(-c3ccccn3)ccc12 [GSK2189892],27
6,COc1ccc(Nc2nccc(N3CCC(NC(=O)c4cccc(C#N)c4)C3)n2)cc1 (centres unmarked) [GSK1379730],29
7,CC(C(=O)NC1CCN(c2ccnc(Nc3ccc(F)cc3)n2)C1)c1ccc(Cl)cc1 (centres unmarked) [GSK1379713],0
8,c1ccc(Oc2ccc(Nc3ccnc4ccc(-c5ccccn5)cc34)cc2)cc1 [GW407034],0
9,CS(=O)(=O)c1cccc(CNc2nc(Nc3ccc4c(c3)[C@@H]3C[C@@H]4CNC3=O)ncc2C(F)(F)F)c1,0
10,COc1cccc(OC)c1C(=O)Nc1cccc(-c2nn3ccccc3c2-c2ccnc(Nc3cccc(F)c3)n2)c1 [GSK361065],23
11,COC(=O)c1cccc(NC(=O)NC2CCN(c3ccnc(Nc4cc(OC)c(OC)c(OC)c4)n3)C2)c1 (centres unmarked) [GSK1379767],39
12,CC(C)c1nc(-c2cccc(NS(=O)(=O)c3ccccc3)c2)c(-c2ccnc(Nc3ccc4c(c3)CN(C)CC4)n2)s1 [GSK1649598],41
13,C[C@@H]1CCN(C(=O)N2CCCC2)C[C@@H]1N(C)c1ncnc2[nH]ccc12,8
14,CSc1nccc(-c2c(-c3ccc(F)cc3)ncn2CCCN2CCOCC2)n1.Cl [SB-217146],0
15,COc1cc2nccc(Nc3ccc(Oc4ccccc4)cc3)c2cc1OC.Cl [GI261656],30
16,Cc1ccc(Nc2ccnc(Nc3ccc4c(c3)CS(=O)(=O)C4)n2)cc1O.Cl [GW579362],81
17,Cc1nnc(-c2ccc3occ(-c4ccc(S(C)=O)cc4)c3n2)o1 (centres unmarked),2
18,O=C(NOCC1CC1)c1cc(Br)c(F)c(F)c1Nc1ccc(I)cc1Cl,31
